We go through 14 compounds from PubChem BioAssay.

Test [1] is described as follows: compound effects on lung adenocarcinoma cell viability – A549, calcein-AM fluorescence, 48 h, basal, profiling panel (AID 1162). The conditions noted are these: higher = more signal.
A short description of test [2]: compound effects on differentiated 3T3-L1 adipocyte viability – cell-based, 3T3-L1 adipocytes, calcein-AM fluorescence, 48 h, basal, profiling panel (AID 1163). The note with it: 3T3-L1 adipocytes viability, higher = more signal.
The nature of test [3]: compound effects on hepatocellular carcinoma cell viability – HepG2, calcein-AM fluorescence, 48 h, basal, profiling panel (AID 1164). The note with it: higher = more signal.
A short description of test [4]: compound effects on multiple myeloma cell viability – MM1S, calcein-AM fluorescence, 48 h, basal, profiling panel (AID 1165). The conditions noted are these: higher = more signal.
Test [5] can be described thus: calcein-AM signal in unstimulated myeloma cells – cell-based, calcein-AM fluorescence, 48 h, PK04 Diversity Set, profiling panel (AID 1166).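 Note: cells grown under basal conditions without added stimulus.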 The conditions noted are these: RPMI8226 myeloma viability, higher = more signal.
Test [6] can be described thus: JC-1 mitochondrial signal, unstimulated HepG2 cells – cell-based, JC-1 fluorescence, 24 h, 100 nL compound, profiling panel (AID 1167). The conditions noted are these: HepG2 mitochondrial potential, higher = more signal.
The nature of test [7]: JC-1 mitochondrial signal, unstimulated adipocytes – cell-based, JC-1 fluorescence, 3T3-L1 adipocytes, 24 h, 100 nL compound, profiling panel (AID 1168). The conditions noted are these: JC-1 mitochondrial fluorescence, higher = more signal, called active from +8 up or from −8 down.
Test [8] can be described thus: JC-1 mitochondrial signal, unstimulated myeloma cells – cell-based, JC-1 fluorescence, RPMI8226, 24 h, 100 nL compound, profiling panel (AID 1169). The note with it: JC-1 mitochondrial potential fluorescence, higher = more signal.
A short description of test [9]: JC-1 mitochondrial signal, unstimulated MM1S myeloma – cell-based, JC-1 fluorescence, 24 h, 100 nL compound, profiling panel (AID 1170). The conditions noted are these: MM1S mitochondrial potential, higher = more signal.
The nature of test [10]: resazurin metabolic signal in A549 cells – cell-based, resazurin fluorescence, 24 h, PK04 Diversity Set, profiling panel (AID 1171). The conditions noted are these: A549 viability, higher = more signal, called active from +8 up or from −8 down.

Each structure is given as a SMILES string. Calls of active or inactive are those of the source.
Note: test concentration not given here.

Regarding `CCOC(=O)[C@H]1[C@@H]2C(=O)N3CCC[C@H]3[C@H](O[Si](C(C)C)(C(C)C)C(C)C)[C@H]2C=C2CCN(S(=O)(=O)c3ccc(C)cc3)C[C@H]21`, the z-score in [1] was 0.487; in [2], 0.302; in test [3] it was -1.18; in test [4], -2.91; in test [5], -4.09; in [6] it was 1.51. In addition, the z-score was -0.603 (inactive) in [7], -1.06 in test [8], -0.814 in [9] and -0.742 (inactive) in test [10].

As for `C=C(/C(=C/C[C@H](OC(C)=O)c1cccc(OCCO)c1)c1cnc2ccccc2c1)C(C)C`, the z-score is 0.336 in [1]; 0.811 in test [2]; 0.0181 in [3]; -0.861 in [4]; 0.0738 in test [5]; 1.28 in [6]. Moreover, the z-score in [7] was 0.224 (inactive); in test [8] it was 0.649; in [9] it was -0.105; in test [10], 0.236 (inactive).

`CC(C)(C)OC(=O)CC[C@]1(C(=O)NCc2ccccc2)N=C(c2ccc(OCCCO)cc2)O[C@H]1c1ccccc1CN=[N+]=[N-]`: the z-score in test [1] is 0.858; in [2] it was -0.0665; in test [3], 2.17; in test [4], -0.863; in test [5], 0.213; in test [6], 1.17. The z-score in [7] is 0.0993 (inactive); in test [8], -0.518; in test [9], -0.773; in test [10], -0.768 (inactive).

Regarding `C=CCOC(=O)[C@H]1[C@@H]2C(=O)O[C@@H](c3ccccc3)[C@@H](c3ccccc3)N2[C@@H](c2ccc(OCCOC(=O)[C@@H]3C[C@@H]4C(=O)N[C@@H](CCCCN(C)C)C(=O)N4[C@@H]3c3ccc(O)cc3)cc2)[C@]12C(=O)Nc1ccccc12`, the z-score in [1] was -0.0988; in [2], 0.887; in test [3], 0.52; in test [4], -0.305; in test [5] it was -0.0297; in test [6] it was -2.38. Further, the z-score in [7] is 0.0411 (inactive); in test [8], -0.473; in test [9] it was -0.92; in test [10], 0.23 (inactive).

Turning to `CC(C)(C)N1CC=CC23O[C@@H]4C=CCCOC(=O)C4[C@H]2C(=O)N(CCO)[C@@H]3C1=O` (stereo not given in full), the z-score in test [1] is -0.708; in [2], -0.358; in test [3] it was -0.811; in test [4], 0.18; in test [5], 0.608; in test [6] it was -0.405. Further, the z-score was -1.46 (inactive) in test [7], 0.168 in test [8], -0.132 in [9] and -0.693 (inactive) in test [10].

`CCOC(=O)C[C@H]1[C@H](OC(=O)c2cc3ccccc3oc2=O)[C@@H](NC(=O)c2ccc(-c3ccccc3)cc2)c2cc(OCCCO)ccc2N1C(=O)c1ccc2ccccc2n1`: the z-score in test [1] was 0.224; in [2], 0.198; in test [3], 1.25; in test [4], 0.0181; in [5] it was 0.624; in test [6] it was 0.259. The z-score was -0.023 (inactive) in [7], 0.174 in [8], -0.122 in [9] and 0.73 (inactive) in test [10].

In the case of `O=C(CS)NCCCCCCNC(=O)[C@H]1C[C@H]2C(=O)N[C@@H](Cc3ccccc3)C(=O)N2[C@H]1c1ccc(O)cc1`, the z-score in [1] was 0.215; in test [2], 0.0724; in test [3] it was -0.521; in test [4], -1.51; in test [5], 0.388; in test [6] it was -1.57. Further, the z-score in test [7] was -1.09 (inactive); in test [8], -0.254; in test [9], 0.046; in test [10], 1.26 (inactive).

Consider `CCCNC(=O)[C@@H]1c2ccccc2C(=O)N(C(C)C)[C@H]1c1ccc(CO)cc1`, for which the z-score is 0.678 in test [1]; 0.306 in test [2]; 0.997 in test [3]; 0.92 in [4]; -0.34 in [5]; 1.81 in [6]. In addition, the z-score in test [7] is 1.82 (inactive); in test [8], -0.119; in test [9] it was -0.695; in test [10] it was 0.136 (inactive).

Take `CC(C)N1C(=O)c2ccccc2[C@@H](C(=O)NC2CC2)[C@@H]1c1ccc(CO)cc1`: the z-score in [1] was 0.798; in test [2], 0.774; in test [3] it was 0.476; in test [4] it was -0.0123; in [5] it was 0.282; in test [6], 0.507. The z-score in test [7] is 0.319 (inactive); in [8], 0.108; in test [9] it was 0.0665; in test [10] it was 0.743 (inactive).

On to `COc1ccc([Si](C)(C)[C@@H]2[C@@H](CC(=O)N(CCO)Cc3ccccc3)O[C@]3(C(=O)N(Cc4cccc(N5CCOC5=O)c4)c4ccccc43)[C@H]2C)cc1`, for which the z-score in test [1] is -1.23; in test [2], 0.836; in [3] it was -1.64; in test [4], -2.66; in [5] it was -3.51; in [6], -0.0766. In addition, the z-score is 0.0933 (inactive) in test [7], -1.07 in test [8], -0.991 in [9] and -2.25 (inactive) in test [10].

Take `COc1cc(OC)c(C(O)C2C=CC3C(=O)N(c4ccccc4)C(=O)C3N2Nc2ccccc2)cc1Br` (stereo not given): the z-score in test [1] was 1.84; in test [2], -1.48; in [3], 0.0936; in test [4] it was 0.251; in test [5] it was -0.562; in test [6] it was -2.11. Also, the z-score in test [7] was -0.602 (inactive); in [8], 0.292; in test [9], -0.761; in [10], 0.439 (inactive).

For the compound `[N-]=[N+]=NCc1ccccc1C[C@]1(C(N)=O)N=C(c2ccc(OCCCO)cc2)O[C@H]1c1ccccc1`, the z-score in test [1] is -0.277; in test [2], -0.0112; in test [3], -0.284; in [4] it was -2.25; in [5] it was -1.04; in [6], -0.417. For the same compound, the z-score in [7] was 0.587 (inactive); in [8], -0.715; in test [9], -0.464; in test [10], 0.004 (inactive).

For the compound `[N-]=[N+]=Nc1ccccc1C[C@]1(C(=O)N2CCOCC2)N=C(c2ccc(OCCCO)cc2)O[C@H]1c1ccccc1`, the z-score was 0.375 in test [1]; 0.854 in test [2]; 1.58 in test [3]; -0.35 in test [4]; -0.911 in test [5]; 1.99 in test [6]. The z-score was 1.18 (inactive) in [7], -1.18 in test [8], -0.438 in [9] and 0.0917 (inactive) in test [10].

As for `C[C@@H]1NC(=O)[C@@]23C(=O)N[C@@H](Cc4ccccc4)C2[C@H](C)[C@@]2(C)O[C@H]2C3/C=C/C/C=C\CNC(=O)[C@@H]2CCCN2C1=O` (stereo not given in full), the z-score in test [1] is -0.143; in test [2], 0.389; in [3], -0.0552; in test [4], 0.37; in [5], -0.0448; in test [6], -0.175. The z-score in test [7] is 1.19 (inactive); in test [8] it was 0.632; in [9], -0.0219; in [10], 0.247 (inactive).
